Reference: the supplement of paper PMC8371130
Where a name gives a salt, the structure may show the parent alone.

test system: HL-1; test: relative cell viability (CellTiter-Glo) vs DMSO control (% of DMSO control); higher = more viable cells; conditions: oxygen condition: hypoxia 48 h (1% O2) + reoxygenation 24 h; 40 nM
How it was run: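 HL-1 mouse atrial cardiomyocytes were seeded into 384-well plates at 1000 cells per well along with compounds at 40, 200, 1000 or 5000 nM in 0.01% DMSO. After one day, the cells were moved to a hypoxic workstation (1% O2) for 48 h and then reoxygenated for 24 h in a normal incubator, while others remained in normoxia for the same period. Cell viability was measured by CellTiter-Glo luminescence and normalised to vehicle-treated control cells.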

Structure (SMILES)	relative cell viability
NC(=O)NO [Hydroxyurea]	101
Cc1onc(-c2ccccc2)c1C(=O)N[C@@H]1C(=O)N2[C@@H]1SC(C)(C)[C@@H]2C(=O)O [Oxacillin sodium monohydrate]	104
CC(C)(C(=O)O)c1ccc(C(O)CCCN2CCC(C(O)(c3ccccc3)c3ccccc3)CC2)cc1 (stereo not drawn) [Fexofenadine HCl]	106
CN(C)CCCN1c2ccccc2CCc2ccccc21 [Imipramine HCl]	98.5
CCC[C@H](N[C@@H](C)C(=O)N1[C@H](C(=O)O)C[C@@H]2CCCC[C@@H]21)C(=O)OCC [Perindopril Erbumine]	110
COc1ccccc1OCCNCC(O)COc1cccc2[nH]c3ccccc3c12 (stereo not drawn) [Carvedilol]	93.5
NCC(=O)CCC(=O)O [5-Aminolevulinic acid hydrochloride]	101
CCNC(=O)CCC/C=C\C[C@@H]1[C@@H](/C=C/[C@@H](O)CCc2ccccc2)[C@H](O)C[C@@H]1O [Bimatoprost]	104
Nc1nnc(-c2cccc(Cl)c2Cl)c(N)n1 [Lamotrigine]	107
CNCC[C@@H](Oc1ccccc1C)c1ccccc1 [Atomoxetine HCl]	102
Clc1ccc2nsnc2c1NC1=NCCN1 [Tizanidine HCl]	99.5
CC(C)c1c(C(=O)Nc2ccccc2)c(-c2ccccc2)c(-c2ccc(F)cc2)n1CC[C@@H](O)C[C@@H](O)CC(=O)O [Atorvastatin calcium]	107
C[C@@H]1CCN(C(=O)CC#N)C[C@@H]1N(C)c1ncnc2[nH]ccc12 [Tofacitinib citrate]	97
CCN(Cc1ccncc1)C(=O)C(CO)c1ccccc1 (stereo not drawn) [Tropicamide]	102
N=C(N)NC(=O)c1nc(Cl)c(N)nc1N [Amiloride hydrochloride]	103
NCCCC(O)(P(=O)(O)O)P(=O)(O)O [Alendronate]	104
CC(=O)Oc1ccccc1C(=O)O [Aspirin]	94
NC(=O)N1c2ccccc2CC(=O)c2ccccc21 [Oxcarbazepine]	104
CC(=O)OCC(=O)[C@@]12OC(C)(C)O[C@@H]1C[C@H]1[C@@H]3C[C@H](F)C4=CC(=O)C=C[C@]4(C)[C@@]3(F)[C@@H](O)C[C@@]12C [Fluocinonide]	93.4

Structure (SMILES)	relative cell viability
CC(=O)[C@H]1CC[C@H]2[C@@H]3CC=C4C[C@@H](O)CC[C@]4(C)[C@H]3CC[C@]12C [Pregnenolone]	100
CCCOc1ccc(C(=O)OCCN(CC)CC)cc1N [Proparacaine HCl]	88.3
C=CC[C@@H]1/C=C(\C)C[C@H](C)C[C@H](OC)[C@H]2O[C@@](O)(C(=O)C(=O)N3CCCC[C@H]3C(=O)O[C@H](/C(C)=C/[C@@H]3CC[C@@H](O)[C@H](OC)C3)[C@H](C)[C@@H](O)CC1=O)[C@H](C)C[C@@H]2OC	102
O=C(Nc1ccc([N+](=O)[O-])cc1Cl)c1cc(Cl)ccc1O [Niclosamide]	10
CCCCCCCCOc1ccccc1C(=O)Nc1ccc(C(=O)OCC[N+](C)(CC)CC)cc1 [Otilonium Bromide]	101
C#C[C@]1(OC(C)=O)CC[C@H]2[C@@H]3CCC4=C[C@@H](OC(C)=O)CC[C@@H]4[C@H]3CC[C@@]21C [Ethynodiol diacetate]	97.7
N[C@@H]1CN(c2c(F)cc3c(=O)c(C(=O)O)cn([C@@H]4C[C@@H]4F)c3c2Cl)CC12CC2 [Sitafloxacin hydrate]	101
CCCCCCNC(=O)n1cc(F)c(=O)[nH]c1=O [Carmofur]	102
CCCC(CCC)C(=O)O [Divalproex sodium]	98.3
c1ccc2c(CC3=NCCN3)cccc2c1 [Naphazoline hydrochloride]	97.8
C[C@]12CC[C@@H]3c4ccc(O)cc4C[C@@H](CCCCCCCCC[S+]([O-])CCCC(F)(F)C(F)(F)F)[C@H]3[C@@H]1CC[C@@H]2O (stereo partly drawn) [Fulvestrant]	102
N=C(N)Nc1ccc(C(=O)Oc2ccc3cc(C(=N)N)ccc3c2)cc1 [Nafamostat mesylate]	103
Cc1cn([C@H]2C[C@H](N=[N+]=[N-])[C@@H](CO)O2)c(=O)[nH]c1=O [Zidovudine]	106
O=C(O)Cc1cc(I)c(Oc2ccc(O)c(I)c2)c(I)c1 [Tiratricol]	96.6
C[C@@H](Oc1cc(-c2cnn(C3CCNCC3)c2)cnc1N)c1c(Cl)ccc(F)c1Cl [Crizotinib]	94.3
CC[C@H]1OC(=O)[C@H](C)[C@@H](O[C@H]2C[C@@](C)(OC)[C@@H](O)[C@H](C)O2)[C@H](C)[C@@H](O[C@@H]2O[C@H](C)C[C@H](N(C)C)[C@H]2O)[C@](C)(OC)C[C@@H](C)C(=O)[C@H](C)[C@@H](O)[C@]1(C)O [Clarithromycin]	101
S=c1[nH]cnc2nc[nH]c12 [Mercaptopurine]	112
CCOc1nc2cccc(C(=O)OC(C)OC(=O)OC3CCCCC3)c2n1Cc1ccc(-c2ccccc2-c2nn[nH]n2)cc1 (stereo not drawn) [Candesartan cilexetil]	106
NC12CC3CC(CC(C3)C1)C2 [Amantadine hydrochloride]	107
